Records with an inconclusive call do not appear. Values without a mark were called inactive. The source made the active and inactive calls. The call rests on the fitted dose curve; in most records, active means well fitted inhibition curve with a large enough effect; inconclusive means small, poorly fitted or top-dose-only effect; inactive means flat fitted curve, though single readings scatter.
Assay: P-glycoprotein substrates identified in KB-8-5-11 adenocarcinoma cell line, qHTS therapeutic library screen (AID 1346987); further: nearly all actives have a fitted effect of over 65% in size
Conditions: KB-8-5-11 (P-gp overexpressing) viability, CellTiter-Glo, 72 h; series mostly up to 44.5 µM; activity change, negative = cytotoxicity: at the top concentration
Summary of the method: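 KB-8-5-11, a colchicine-selected P-gp-overexpressing KB-3-1 subline, was grown without colchicine for the assay. Cells were seeded at 500 cells/well, dosed in concentration-response and incubated 72 h at 37 degree C, 5% CO2. Viability was read by CellTiter-Glo luminescence.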
In the case of `CC(C)=CCC[C@](C)(O)[C@H]1CC[C@]2(C)[C@@H]1[C@H](O)CC1[C@@]3(C)CC[C@H](O)C(C)(C)C3[C@@H](O[C@@H]3O[C@H](CO)[C@@H](O)[C@H](O)[C@H]3O[C@@H]3OC[C@@H](O)[C@H](O)[C@H]3O)C[C@]12C` (some centres not stated), the “outcome” value is reported as “inactive [at 17.3 µM]”. In the case of `O=C(NCC(O)CO)c1ccncc1Nc1ccc(I)cc1F` (configuration not stated), the “activity change, negative = cytotoxicity” value is reported as -15%. For `CC1=C(C(=O)OCc2ccccc2)C(c2ccc(-c3ccccc3)cc2)NC(=O)N1CCCCCC(=O)O` (configuration not stated), the “outcome” value was “inactive”. With `CCC(Nc1ncnc2nc[nH]c12)c1nc2cccc(F)c2c(=O)n1-c1ccccc1` (configuration not stated) the “activity change, negative = cytotoxicity” value was -4.15%. With `CC(=O)C12OC(C)(C)OC1CC1C3CCC4=CC(=O)C=CC4(C)C3(F)C(O)CC12C` (configuration not stated) the “activity change, negative = cytotoxicity” value was 0.381%. With `COc1ccc(C2(O)c3ccccc3NC(=O)C2O)cc1` (configuration not stated) the “outcome” value was “inactive”. With `O=C1CCC(=O)N(O)CCCCCNC(=O)CCC(=O)N(O)CCOCCNC(=O)CCC(=O)N(O)CCCCCN1` the “activity change, negative = cytotoxicity” value was 1.95% [at 17.3 µM]. With `Cc1cc(OCc2nc(-c3ccccc3Cl)cs2)ccc1OCC(=O)O` the “outcome” value was “inactive”. With `COc1ccc(N2CCOCC2)c2sc(NC(=O)N3CCC(C)(O)CC3)nc12` the “outcome” value was “inactive”. With `CC1CC(O)/C=C/C(O)C(O)CC(=O)Cc2c(Cl)c(O)cc(O)c2C(=O)O1` (configuration not stated) the “outcome” value was “inactive”. In the case of `CCCOc1ccc(-c2nc(OC)c3ccccc3n2)cc1`, the “activity change, negative = cytotoxicity” value is reported as -10.1%. With `COC(=O)C1=CO[C@@H](O[C@@H]2O[C@H](CO[C@@H]3O[C@H](COC(=O)/C=C/c4cc(OC)c(O)c(OC)c4)[C@@H](O)[C@H](O)[C@H]3O)[C@@H](O)[C@H](O)[C@H]2O)[C@@H]2C(CO)=CC[C@H]12` the “outcome” value was “inactive [at 17.3 µM]”. Work on `C[C@@H]1CC[C@]2(C(=O)O[C@@H]3O[C@H](CO)[C@@H](O)[C@H](O)[C@H]3O)CC[C@]3(C)C(=CCC4[C@@]5(C)C[C@@H](O)[C@H](O)[C@@](C)(C(=O)O[C@H]6[C@H](O)C[C@@]7(C)C(CC[C@]8(C)C7CC=C7[C@H]9[C@](C(=O)O[C@@H]%10O[C@H](CO)[C@@H](O)[C@H](O)[C@H]%10O)(CC[C@@H](C)[C@@]9(C)O)CC[C@]78C)[C@@]6(CO)C(=O)O)C5CC[C@]43C)[C@@H]2[C@]1(C)O` (some centres not stated) yielded an activity change, negative = cytotoxicity of 1.31% [at 9.29 µM]. In the case of `CC1CC[C@]2(C(=O)O)CC[C@]3(C(=O)O)C(=CCC4[C@@]5(C)CC[C@H](OC6OC(C)C(O)C(OC7OC(CO)C(O)C(O)C7O)C6O)C(C)(C)C5CC[C@]43C)C2C1C` (some centres not stated), the “outcome” value is reported as “inactive [at 17.3 µM]”. For `CCCCNc1ncc2c(-c3ccc(F)cc3)nn(CC3CCC(N)CC3)c2n1` (configuration not stated), the Potency was 1780 nM (active). With `C=C1C(O)C[C@@H]2C(C(=O)O)=CO[C@@H](O[C@@H]3O[C@H](CO)[C@@H](O)[C@H](O)[C@H]3OC(=O)c3ccc(O)cc3)[C@H]12` (some centres not stated) the “outcome” value was “inactive [at 17.3 µM]”. With `C=C1C(=O)O[C@@H]2C[C@H](C)[C@@]3(O)C=C(C(C)=O)[C@]4(CC3C[C@H]12)C(=O)O[C@H]1C[C@@H](C)C(CCC(C)=O)=CC[C@H]14` (some centres not stated) the “outcome” value was “inactive [at 17.3 µM]”. In the case of `COc1cc2c(cc1O)[C@H](c1ccc(O[C@@H]3O[C@H](CO)[C@@H](O)[C@H](O)[C@H]3O)c(OC)c1)[C@@H](CO)[C@](O)(CO)C2`, the “outcome” value is reported as “inactive [at 17.3 µM]”. For `CCN1CCN(Cc2ccc(NC(=O)c3ccc(C)c(NC(=O)c4cncc(-c5cccs5)c4)c3)cc2C(F)(F)F)CC1`, the Potency was 7310 nM (active). In the case of `C=C[C@@]12COC(=O)C(=C)C1[C@@H](O)[C@H](C(=C)C(=O)OC)[C@@H](OC(=O)C(=C)CO)C2` (some centres not stated), the “activity change, negative = cytotoxicity” value is reported as 5.64% [at 17.3 µM]. With `C=C[C@H]1C(O[C@@H]2O[C@H](CO)[C@@H](O)[C@H](O)[C@H]2O)OC=C2C(=O)N3CCc4c([nH]c5ccccc45)C3CC21` (some centres not stated) the “activity change, negative = cytotoxicity” value was 3.04% [at 17.3 µM]. With `CCn1c(=O)c(-c2ccn[nH]2)cc2c(C)nc(N)nc21` the Potency was 2910 nM (active). In the case of `CC1(C)CC[C@]2(C(=O)O[C@@H]3O[C@H](CO)[C@@H](O)[C@H](O)[C@H]3O)CC[C@]3(C)C(=CCC4[C@@]5(C)C[C@@H](O)[C@H](O)C(C)(C)C5CC[C@]43C)C2[C@@H]1O` (some centres not stated), the “activity change, negative = cytotoxicity” value is reported as 0.909% [at 17.3 µM]. With `CC1(C)C[C@H](O)C[C@@]2(C)OC(=O)C=C12` the “activity change, negative = cytotoxicity” value was 5.98% [at 93.4 µM]. In the case of `C=C[C@H]1[C@H](O[C@@H]2O[C@H](CO)[C@@H](O)[C@H](O)[C@H]2O)OC=C(C(=O)OC)[C@H]1CCOC(=O)c1cc(O)c(O)c(O)c1`, the “activity change, negative = cytotoxicity” value is reported as 0.853% [at 17.3 µM]. In the case of `CC(C)=CCC(O)/C(C)=C/CO[C@@H]1O[C@H](CO)[C@@H](O)[C@H](O)[C@H]1O` (some centres not stated), the “activity change, negative = cytotoxicity” value is reported as 4.79%. For `C[C@@H]1O[C@@H](O[C@H]2[C@H](O[C@H]3[C@H](O[C@H]4CC[C@@]5(C)C(CC[C@]6(C)C5CC=C5[C@@H]7CC(C)(C)CC[C@]7(C(=O)O[C@@H]7O[C@H](CO)[C@@H](O[C@@H]8O[C@@H](C)[C@H](O)[C@@H](O)[C@H]8O)[C@H](O)[C@H]7O)CC[C@]56C)C4(C)C)OC[C@H](O)[C@@H]3O)O[C@H](CO)[C@@H](O)[C@@H]2O)[C@H](O)[C@H](O)[C@H]1O` (some centres not stated), the outcome was “inactive [at 9.29 µM]”.

Source: PubChem BioAssay (NCATS)
On the % scale 0 is the no-effect control and ±100 the full control effect; potency means the concentration at half of the fitted maximal effect.
